System: Vero E6 infected with SARS-CoV-2
Assay: inhibition of SARS-CoV-2 cytopathic effect; higher = more antiviral protection, active = above 15
Details: 48 h

Measured: inhibition of SARS-CoV-2 cytopathic effect

c1ccc2nc(N3CCNCC3)ccc2c1 [quipazine]
inactive: 1 nM 2.16% | 8.33 nM -1.97% | 100 nM -0.43% | 833.33 nM 1.22% | 10000 nM -2.16%

CC(=O)OCC(=O)[C@@]1(O)CC[C@H]2[C@@H]3CCC4=CC(=O)CC[C@]4(C)[C@H]3[C@@H](O)C[C@@]21C [hydrocortisone-acetate]
inactive: 1 nM -3.27% | 8.33 nM -0.84% | 100 nM 0.23% | 833.33 nM -1.92% | 10000 nM -0.4%

CN(C)CC[C@@](O)(c1ccccc1)c1ccccc1Cl [clofedanol]
inactive: 1 nM 1.53% | 8.33 nM 1.3% | 100 nM 1.86% | 833.33 nM 1.12% | 10000 nM 2.42%

CN1CCN(c2nc3ccccc3nc2Cl)CC1
inactive: 1 nM -3.46% | 8.33 nM -0.96% | 100 nM -3.46% | 833.33 nM 0.73% | 10000 nM 5.89%

CNCc1ccc(-c2[nH]c3cc(F)cc4c3c2CCNC4=O)cc1 [rucaparib]
inactive: 1 nM 1.82% | 8.33 nM 5.76% | 100 nM 7.61% | 833.33 nM 5.18% | 10000 nM 0.16%

CC[N+](CC)(CCNC(=O)C(=O)NCC[N+](CC)(CC)Cc1ccccc1Cl)Cc1ccccc1Cl [ambenonium]
inactive: 1 nM 0.39% | 8.33 nM -2.16% | 100 nM -1.45% | 833.33 nM 0.75% | 10000 nM 0.34%

COC(=O)c1sccc1S(=O)(=O)Nc1ccc(Nc2ccccc2)cc1OC
inactive: 1 nM 2.58% | 8.33 nM 5.94% | 100 nM 2.5% | 833.33 nM 5.14% | 10000 nM 8.94%

C=C[C@]1(C)C[C@@H](OC(=O)CS[C@@H]2C[C@H]3CC[C@@H](C2)N3C)[C@]2(C)[C@H](C)CC[C@]3(CCC(=O)[C@H]32)[C@@H](C)[C@@H]1O [retapamulin]
inactive: 1 nM -0.46% | 8.33 nM 2.42% | 100 nM 1.21% | 833.33 nM 1.93% | 10000 nM -0.87%

NS(=O)(=O)c1cc(-c2nnn[nH]2)c(NCc2cccs2)cc1Cl [azosemide]
inactive: 1 nM 2.38% | 8.33 nM -0.55% | 100 nM 3.16% | 833.33 nM 9.99% | 10000 nM -3.43%

NCCCCN(Cc1nc2ccccc2[nH]1)[C@H]1CCCc2cccnc21
inactive: 1 nM -0.42% | 8.33 nM -1.96% | 100 nM 0.37% | 833.33 nM -1.81% | 10000 nM 0.08%

C=C[C@@]1(C)CC(=O)[C@]2(O)[C@@]3(C)[C@@H](O)CCC(C)(C)[C@@H]3[C@H](O)[C@H](OC(C)=O)[C@@]2(C)O1 [colforsin]
inactive: 1 nM 2% | 8.33 nM 2.29% | 100 nM 2.56% | 833.33 nM -1.53% | 10000 nM 0.905%

O=C(NCc1ccccc1)c1csc(Nc2ccncn2)n1 [thiazovivin]
inactive: 1 nM -2.48% | 8.33 nM 1.22% | 100 nM -1.94% | 833.33 nM -2% | 10000 nM -11.5%

Cn1cc(-c2ccc3nnc(Sc4ccc5ncccc5c4)n3n2)cn1
inactive: 1 nM 0.46% | 8.33 nM -0.33% | 100 nM -1.37% | 833.33 nM -0.25% | 10000 nM 3.33%

O=C(c1cc2ccccc2o1)N1CCN(Cc2ccccc2)CC1 [befuraline]
inactive: 1 nM -1.29% | 8.33 nM 1.94% | 100 nM 3.17% | 833.33 nM 0.64% | 10000 nM -2.11%

CC1=C(/C=C/C(C)=C/C=C/C(C)=C/C=C/C=C(C)/C=C/C=C(C)/C=C/C2=C(C)C(=O)[C@@H](O)CC2(C)C)C(C)(C)C[C@H](O)C1=O [astaxanthin]
inactive: 1 nM -9.22% | 8.33 nM -11% | 100 nM -9.1% | 833.33 nM -8.76% | 10000 nM -11.5%

O=C1NC(=O)[C@@]2(CCOc3ccc(F)cc32)N1 [sorbinil]
inactive: 1 nM -0.44% | 8.33 nM -2.13% | 100 nM -2.63% | 833.33 nM -0.6% | 10000 nM -0.07%

CC/C=C\C/C=C\C/C=C\C/C=C\C/C=C\C/C=C\CCC(=O)OCC [doconexent-ethyl-ester]
inactive: 1 nM -1.67% | 8.33 nM 0.01% | 100 nM 0.45% | 833.33 nM 0.72% | 10000 nM 0.36%

Cc1c2oc3c(C)ccc(C(=O)N[C@@H]4C(=O)N[C@@H](C(C)C)C(=O)N5CCC[C@H]5C(=O)N(C)CC(=O)N(C)[C@@H](C(C)C)C(=O)O[C@@H]4C)c3nc-2c(C(=O)N[C@@H]2C(=O)N[C@@H](C(C)C)C(=O)N3CCC[C@H]3C(=O)N(C)CC(=O)N(C)[C@@H](C(C)C)C(=O)O[C@@H]2C)c(N)c1=O [actinomycin-d]
inactive: 1 nM -0.33% | 8.33 nM 1.99% | 100 nM 0.83% | 833.33 nM -8.47% | 10000 nM -14.8%

Cc1nnc(C(C)C)n1C1C[C@H]2CC[C@@H](C1)N2CC[C@H](NC(=O)C1CCC(F)(F)CC1)c1ccccc1 (stereo in doubt) [maraviroc]
inactive: 1 nM -2.38% | 8.33 nM -1.45% | 100 nM 1.77% | 833.33 nM -0.21% | 10000 nM 2.92%

CN1CCc2c(c3ccccc3n2Cc2ccccc2)C1 [mebhydrolin]
inactive: 1 nM -0.15% | 8.33 nM 2.44% | 100 nM 1.76% | 833.33 nM -0.47% | 10000 nM -1.08%

NS(=O)(=O)c1cc2c(cc1C(F)(F)F)NC(Cc1ccccc1)NS2(=O)=O (stereo not given) [bendroflumethiazide]
inactive: 1 nM -0.89% | 8.33 nM -3.12% | 100 nM -0.42% | 833.33 nM -1.39% | 10000 nM 0.82%

CC[C@@H](C)c1ccc(NC(=O)Cn2cnc3c2c(=O)n(C)c(=O)n3C)cc1 (racemic)
inactive: 1 nM -0.15% | 8.33 nM 0.22% | 100 nM -1.39% | 833.33 nM -1.04% | 10000 nM 3.52%

CC(=O)N(OCc1ccccc1)[C@@H]1c2cc(C#N)ccc2OC(C)(C)[C@H]1O
inactive: 1 nM -4.41% | 8.33 nM -2.98% | 100 nM -6.3% | 833.33 nM 2.7% | 10000 nM 2.53%

Clc1cccc(Cl)c1NC1=NCCN1 [clonidine]
inactive: 1 nM -0.43% | 8.33 nM -2.8% | 100 nM -3.01% | 833.33 nM 0.52% | 10000 nM -5.58%

NC(=O)NC(=O)Cc1ccccc1 [phenacemide]
inactive: 1 nM -1.41% | 8.33 nM 0.22% | 100 nM -0.3% | 833.33 nM 0.89% | 10000 nM 0.35%

CC1=C(/C=C/C(C)=C/C=C/C(C)=C/C=O)C(C)(C)CCC1 [retinaldehyde]
inactive: 1 nM -0.27% | 8.33 nM 1.56% | 100 nM 3.22% | 833.33 nM 6.75% | 10000 nM 10.4%

N.N.[Cl][Pt][Cl] [cisplatin]
inactive: 1 nM 1.16% | 8.33 nM 0.86% | 100 nM 0.61% | 833.33 nM 3.21% | 10000 nM 1.76%

O/N=C/c1cc[n+](COC[n+]2ccc(/C=N/O)cc2)cc1 [obidoxime]
inactive: 1 nM 1.54% | 8.33 nM -0.64% | 100 nM -1.56% | 833.33 nM -1.59% | 10000 nM -2.39%

OC[C@@H](O)[C@@H](O)[C@H](O)[C@@H](O)CO [sorbitol]
inactive: 1 nM 0.49% | 8.33 nM -0.64% | 100 nM -0.23% | 833.33 nM 1.86% | 10000 nM 1.46%

O=C(O)/C=C\c1c[nH]cn1 [cis-Urocanic acid]
inactive: 1 nM 0.865% | 8.33 nM -1.24% | 100 nM -1.15% | 833.33 nM -0.955% | 10000 nM 1.12%

COc1ccccc1OC(=O)c1ccccc1OC(C)=O [guacetisal]
inactive: 1 nM -0.24% | 8.33 nM -1.18% | 100 nM 1.85% | 833.33 nM 4.31% | 10000 nM -0.68%

N[C@@H]1CCCCN(c2c(F)cc3c(=O)c(C(=O)O)cn(C4CC4)c3c2Cl)C1 [besifloxacin]
inactive: 1 nM -2.51% | 8.33 nM 1.39% | 100 nM 2.41% | 833.33 nM 2.48% | 10000 nM 2.15%

CCc1nc(N)nc(N)c1-c1ccc(Cl)cc1 [pyrimethamine]
inactive: 1 nM 2.57% | 8.33 nM 3.29% | 100 nM 2.35% | 833.33 nM 1.69% | 10000 nM -1.07%

Cn1cc(C[C@@H](N)C(=O)O)c2ccccc21 [indoximod]
inactive: 1 nM -3.51% | 8.33 nM -2.58% | 100 nM -2.33% | 833.33 nM -1.85% | 10000 nM -1.3%

COc1cc(C)c(/C=C/C(C)=C/C=C/C(C)=C/C(=O)O)c(C)c1C [acitretin]
inactive: 1 nM 0.15% | 8.33 nM -1.89% | 100 nM 0.02% | 833.33 nM -0.64% | 10000 nM -0.58%

Nc1nc(=O)[nH]cc1F [flucytosine]
inactive: 1 nM -1.58% | 8.33 nM -2.1% | 100 nM 0.5% | 833.33 nM 2.44% | 10000 nM 1.48%

CO[C@H]1/C=C/O[C@@]2(C)Oc3c(C)c(O)c4c(O)c(c(/C=N/N=C/N5CCCCC5)c(O)c4c3C2=O)NC(=O)/C(C)=C\C=C\[C@H](C)[C@H](O)[C@@H](C)[C@@H](O)[C@@H](C)[C@H](OC(C)=O)[C@@H]1C
inactive: 1 nM 5.27% | 8.33 nM 5.73% | 100 nM 6.01% | 833.33 nM 4.61% | 10000 nM 3.27%

Cn1c(=O)c2[nH]cnc2n(C)c1=O [aminophylline]
inactive: 1 nM -0.89% | 8.33 nM -0.66% | 100 nM -1.42% | 833.33 nM -0.87% | 10000 nM -0.09%
